Source: PubChem
SMARCA2 activ: increases SMARCA2 function in MMTV reporter cells; 370,000 compounds, 1% hits; AID 652017; MG213 cells, MMTV-luciferase reporter, dexamethasone, overnight; activation, % at 9.1 µM; in the data active = activation above about 7.8%;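 also: 0% = vehicle wells and 100% = reference activator wells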
esBAF inh: inhibitors of esBAF chromatin remodeling in mouse ES cells; Bmi1-luciferase knock-in reporter, 24 h; 100% = twice the neutral-well signal; reporter increase, % at 12.5 µM; 350,000 compounds, 2% hits; AID 602393; in the data active = activation above about 40%;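 also: 0% = median of the plate's neutral control wells and 100% = double that signal; a rise in the Bmi1 reporter signal indicates esBAF inhibition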
AF4-AF9 inh: blocks AF4 peptide binding to human AF9 | 350,000 compounds, 0.47% hits | inhibition, % at 10 µM | AlphaScreen, biotin-AF4 peptide binding to FLAG-AF9 | AID 651704 | P42568;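 active = every replicate reaching a set inhibition limit, whatever the replicate mean, cut at about 25% in these data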;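 also: 0% = plate neutral control median and 100% = total signal loss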
MITF TRPM1 HTS: increases MITF-driven TRPM1 promoter luciferase signal | SK-MEL-5 TRPM1-promoter luciferase, 24 h; % of positive control, neutral wells = 0 | activation, % at 12.5 µM | 300,000 compounds, 0.75% hits | AID 588334;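 active = mean activation of at least 80% with every replicate also reaching 80%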;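 also: 0% = neutral control wells and 100% = parthenolide positive control wells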
FGF22 binding: shifts melting point of recombinant human FGF22; Q9HCT0; recombinant FGF22 thermal shift, SYPRO orange fluorescence; percent of sucrose octasulfate shift, DMSO zero; activity (Tm shift, normalised), % at 9.99 µM; 340,000 compounds, 1.5% hits; AID 651658;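 active = mean Tm shift, scaled 0 neutral to 100 positive control, at about 1.3% or above, every replicate too, limit read from the data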
Wnt act: Wnt/beta-catenin pathway activation; Wnt/beta-catenin reporter cell assay, activator, plate reader; activation, % at 9.35 µM; 300,000 compounds, 1.2% hits; in the data active = activation above about 30%, passing the limit was not always enough;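 also: 0% = neutral control wells and 100% = positive control wells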
SMARCA2 act conf: SMARCA2 activation, confirmation screen. shares compounds with SMARCA2 activ. MG213 cells, MMTV-luciferase with dexamethasone, luminescence, overnight; MG213 cells expressing E1A, Rb sequestered; DMSO wells 0%, reference activator 100%. activation, % at 9.1 µM. 3,500 compounds, 30% hits. AID 652260;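 active = activation above its plate's cutoff, the mean activation of tested wells plus 3 SD, cut at about 7.9% in these data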
GAL4-VP16 Luc: activates GAL4-VP16 luciferase, flagging SMARCA2 activator hits | shares compounds with SMARCA2 activ | HEK293 GAL4-VP16 pG5luc reporter, luciferase luminescence; scaled: DMSO wells 0%, SAHA wells 100% | activation, % at 9.1 µM | 3,500 compounds, 41% hits;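 active = activation above the solvent-only control well mean plus 3 SD, averaged across control plates, cut at about 5.2% in these data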
* = called active by the depositor. Compounds with a hit are over-represented: about 4.3% of the library has one in this group of screens.

`COCc1ccc(C(=O)N(C)CC2CCCN(CCc3ccc(OC)cc3)C2)o1` (stereo not drawn) gave SMARCA2 activ 9.8*, esBAF inh 50*, AF4-AF9 inh -1, MITF TRPM1 HTS 63, FGF22 binding 0, Wnt act 17, SMARCA2 act conf 4 and GAL4-VP16 Luc 5.
`Cc1cccc(C(=O)O/N=C(\N)c2ccc(Cl)cc2)c1` gave SMARCA2 activ 9.0*, AF4-AF9 inh -9, MITF TRPM1 HTS 27, FGF22 binding 0, Wnt act 44*, SMARCA2 act conf 8 and GAL4-VP16 Luc 5.
Screening Cc1ccc(-c2noc(-c3ccoc3C)n2)cc1 returned SMARCA2 activ 10*, esBAF inh 34, AF4-AF9 inh -1, MITF TRPM1 HTS 46, FGF22 binding 0, Wnt act 19, SMARCA2 act conf 8.2* and GAL4-VP16 Luc 10*.
CCCNC(=O)N(C)C[C@H]1Oc2cc(C#CC(C)C)ccc2S(=O)(=O)N([C@H](C)CO)C[C@@H]1C was read as esBAF inh -4, AF4-AF9 inh -3 and FGF22 binding 0.
Screening O=C(C[C@H]1CC[C@H](NC(=O)Nc2ccc3c(c2)OCO3)[C@@H](CO)O1)NCCCN1CCOCC1 returned esBAF inh -7, AF4-AF9 inh -3 and FGF22 binding 0.
For OC[C@@H]1[C@H](c2ccc(-c3cccnc3)cc2)[C@H]2CN(CC3CCOCC3)CCCCN12 the results were AF4-AF9 inh 1 and FGF22 binding 0.
`Cc1nnc(NC(=O)COc2ccccc2)s1` gave SMARCA2 activ 0, esBAF inh 3, MITF TRPM1 HTS 10 and Wnt act -1.
